# Results from PubChem BioAssay AID624264 (National Center for Advancing Translational Sciences (NCATS), 2012).
# Some of the results follow. Inconclusive results are not listed. Values without a mark were called inactive. Calls come from the whole dose curve; as a rule, active = well fitted curve in the direction sought with a large enough effect; inconclusive = small, poorly fitted or top-dose-only effect, or another doubt; inactive = no such curve, though single readings can be large or run the other way.
# Assay: qHTS for Inhibitors of Glutaminase (GLS): Hit Confirmation using Cytotoxicity
# Conditions: HEK-293 viability, CellTiter-Glo luminescence, 24 h; series mostly up to 46.1 µM; activity change, negative = cytotoxicity: at the top concentration
# Source text: Glutaminase (GLS) catalyzes the hydrolysis of glutamine into glutamate and ammonia. It plays a critical role in glutaminolysis, which is an important energy source for proliferating cells. It was shown that c-Myc, an oncogenic transcription factor known to regulate microRNAs and to stimulate cell proliferation, increases glutamine metabolism by stimulating the expression of GLS via direct suppression of miR23a and miR23b. […] GLS is also thought to play a pathogenic role on HAD using a human HIV-1 infected macrophage system. […] GLS inhibition limits glutamate release and provides neuroprotection against HIV-1 infected macrophages. […] The overall goal of this project is to identify small molecule inhibitors of GLS through quantitative high throughput screening (qHTS) of the MLSMR. A validated potent and selective inhibitor can be used as a tool molecule to further study the pharmacology of its target as well as explore its potential therapeutic application in cancer and inflammatory neurological disorders, such as HIV1-associated dementia (HAD) and multiple sclerosis. This is a hit confirmation assay using a cytotoxic read-out to exclude cytotoxic compounds. Toxic compounds will be labeled as active and excluded in future experiment. NIH Chemical Genomics Center [NCGC] NIH Molecular Libraries Probe Centers Network [MLPCN] MLPCN Grant: DA032470 Assay Submitter (PI): Barbara S. Slusher, Johns Hopkins University
# HEK-293 cells are grown in a flask up to 80% confluence. Cells will be trypsinized, washed, and resuspended in MEM Eagle + 10% FBS + 1% pen-strep media at the concentration of 120 cells/microl. Five microl/well of cell solution will be dispensed into a 1536-well assay plates (Greiner, solid white medium-binding plates) with Auror Discovery BioRAPTR Flying Reagent Dispenser (FRD; Beckton-Dickenson). Cells will be pre-incubated at 37 °C, 5% CO2 for 4hrs. Compound and control solutions (23nl) will then be transferred to the assay plate using the Kalypsys 1536 pin-tool. […] Luminescence signal will be read with PerkinElmer ViewLux plate reader after 30 min room temperature incubation.
row,Structure (SMILES),"activity change, negative = cytotoxicity"
1,O=C(O)c1cccc(S(=O)(=O)Nc2ccc(O)cc2Sc2nc3ccccc3s2)c1,-10.1%
2,CCN1C(=O)c2cccc3c(S(=O)(=O)Nc4ccccc4O)ccc1c23,-9.78%
3,COc1cc(OC)c(S(=O)(=O)Nc2ccccc2C(=O)O)cc1S(=O)(=O)Nc1ccccc1C(=O)O,5.49%
